# Reference: PubChem BioAssay (NCATS)
# Inconclusive results are not listed. Where a call stands in place of a potency, no number is given. The source made the active and inactive calls. The call rests on the fitted dose curve; in most records, active means well fitted inhibition curve with a large enough effect; inconclusive means small, poorly fitted or top-dose-only effect; inactive means flat fitted curve, though single readings scatter.
# Molecular target: Calcium and integrin-binding protein 1 (Homo sapiens) (UniProt Q99828)
# Sequence (Q99828 whole entry, looked up): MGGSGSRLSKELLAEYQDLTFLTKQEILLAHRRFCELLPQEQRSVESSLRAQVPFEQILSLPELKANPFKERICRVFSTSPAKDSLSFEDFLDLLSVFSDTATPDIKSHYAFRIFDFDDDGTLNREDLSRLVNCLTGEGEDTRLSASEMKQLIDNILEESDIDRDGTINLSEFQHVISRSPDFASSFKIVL
# Assay: Primary qHTS for Identification of Calcium Integrin Binding Protein 1 (CIB1) Competitor (AID 1508620); further: top concentration of the series differs between compounds
# Details: CIB1-GST / FITC-alphaIIb peptide fluorescence polarization; series mostly up to 114 µM
# Summary of the method: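 Fluorescence polarization competition: GST-tagged CIB1 (1 uM final) preincubated with compound 15 min at room temperature, then FITC-labelled alphaIIb peptide (100 nM final) added. After 15 min at room temperature, polarization read at Ex 480/Em 540.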
row,SMILES,Potency
1,COc1ccc(C2=Nn3c(nnc3-c3cccc(OC)c3)SC2)cc1,inactive
2,NC(=O)c1ccc(C[C@H](C(=O)O)N2C(=O)c3ccc(C(=O)O)cc3C2=O)cc1,inactive
3,Nc1nc(Nc2cc(F)cc(F)c2)nc(NC2CCCC2)n1,inactive
4,O=C(O)c1ccc(-c2ccc3ncnc(NCC4CCCO4)c3c2)o1 (centres undefined),inactive
